# Source: PubChem BioAssay (National Center for Advancing Translational Sciences (NCATS))
# Only some compounds are listed: those with a hit (about 7.5% of all), similar ones and a draw of the others.
# FLuc modulator – inhibits or activates purified firefly luciferase, miR-21 counter-screen | purified FLuc, Km substrates, luminescence inhibition | 6.9% of 360,000 active | Potency, µM (titrated, usually from 57.5 µM), inactives show top-dose activity change, negative = inhibition, most hits filed as inhibitors | P08659;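 further: plate controls were vehicle for no effect and reference inhibitor for full effect; nearly all actives have a fitted effect of over 55% in size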
# Target sequence (P08659 whole entry, looked up): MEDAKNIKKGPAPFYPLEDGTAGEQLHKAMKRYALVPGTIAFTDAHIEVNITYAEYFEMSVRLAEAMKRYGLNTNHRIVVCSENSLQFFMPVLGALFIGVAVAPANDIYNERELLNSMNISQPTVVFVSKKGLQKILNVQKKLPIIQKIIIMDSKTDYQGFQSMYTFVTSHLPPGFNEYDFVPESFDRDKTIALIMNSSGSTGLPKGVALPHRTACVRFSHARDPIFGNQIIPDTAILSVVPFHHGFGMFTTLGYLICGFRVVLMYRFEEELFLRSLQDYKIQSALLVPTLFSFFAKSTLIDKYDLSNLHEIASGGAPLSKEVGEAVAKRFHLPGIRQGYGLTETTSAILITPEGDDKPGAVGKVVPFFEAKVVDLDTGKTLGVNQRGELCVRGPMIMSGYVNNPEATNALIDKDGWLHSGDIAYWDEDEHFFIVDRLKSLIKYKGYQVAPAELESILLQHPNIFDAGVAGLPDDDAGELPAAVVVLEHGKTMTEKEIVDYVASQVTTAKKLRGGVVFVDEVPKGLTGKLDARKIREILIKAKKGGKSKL
#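 Purified P. pyralis luciferase, 10 nM final, with Km-level 10 uM D-luciferin and 10 uM ATP in 50 mM Tris acetate pH 7.5, 10 mM Mg acetate, 0.01% Tween-20, 0.05% BSA; 6-point qHTS titration about 60 µM downward; luminescence read.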
# ELG1 genotox – induces genotoxicity in HEK293T cells with luciferase-tagged ELG1; 1.3% of 330,000 active; HEK293T ELG1-luciferase reporter, luminescence, 16 h; AID 504466; Potency, µM (series often up to 46 µM), without a hit: top-dose activity change, positive = activation, usual class: activators; further: % of control where 0% means no effect; nearly all actives have a fitted effect of over 60% in size
#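 Screening used a luciferase reporter fused to human ELG1 in HEK293T cells. Luminescence was read on a CCD plate imager after 16 hr exposure and 30 min ONE-Glo incubation.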
# KinaseGlo FLuc – Kinase-Glo luciferase inhibition (counter-screen) | Q27757 | Kinase-Glo luciferase, ATP luminescence, 8 min | Potency, µM (doses to about 38.3 µM), without a hit: at the top dose activity change, negative = inhibition, most hits filed as inhibitors | 0.28% of 200,000 active | AID 1379; further: on the % scale 0 is the no-effect control and ±100 the full control effect; nearly all actives have a fitted effect of over 60% in size
#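 Light output from Kinase-Glo luciferase with luciferin and 10 uM ATP in 50 mM imidazole pH 7.2, KCl, MgCl2, Tween 20, BSA; compound pin-delivered, 8-min ambient incubation, then luminescence read.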
# Rab9 promoter act – activates the Rab9 promoter; AID 485297; Huh7 Rab9 promoter-luciferase reporter, luminescence, 24 h; Potency, µM (highest dose often 9.22 µM), for inactives: top-dose activation, negative = inhibition, usual class: activators; 2.8% of 320,000 active; further: % of control where 0% means no effect; nearly all actives have a fitted effect of over 60% in size
#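 Luminescence from Amplite-detected luciferase (10 minutes, ambient) reports Rab9 promoter activation. Before that, stable Rab9-luciferase Huh7 cells (1500/well, reduced-serum OP-MEM I plus 10% FBS) were exposed to compound for 24 hours at 37C.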
# SMN2 splice enh – enhancers of SMN2 splice variant expression; HEK293 SMN2-luciferase splicing reporter, luminescence, 30-36 h; Potency, µM (top dose mostly 46.1 µM), inactives show top-dose activity change, positive = activation, most hits filed as activators; 2.8% of 210,000 active; AID 1458; further: % of control where 0% means no effect; nearly all actives have a fitted effect of over 55% in size
#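 HEK293 cells carry an SMN2 […]–luciferase reporter in which exon 7 inclusion puts luciferase in frame. Cells were plated 10-12 h before compound addition, then incubated 30-36 h at 37C. ONE-Glo luminescence was read; sodium butyrate at 4.5 mM final served as control.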
# NPC1 promoter act – activates the NPC1 promoter | Huh7 NPC1 promoter luciferase reporter, 24 h | Potency, µM (titrated, usually from 9.22 µM), without a hit: at the top dose activation, actives largely listed as activators | 2.4% of 320,000 active; further: % of control where 0% means no effect; nearly all actives have a fitted effect of over 60% in size
#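 Luminescence read-out of NPC1 promoter-driven luciferase in stably transfected Huh7 cells; compounds delivered in DMSO and left 24 h at 37C, 5% CO2, qHTS titration format.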
# Numbers without * were called inactive; ? = inconclusive; . = no result shown; ! = not confirmed by another sample; [ ] = remark or other dose. The call rests on the fitted dose curve; in most records, active means well fitted curve in the direction sought with a large enough effect; inconclusive means small, poorly fitted or top-dose-only effect, or another doubt; inactive means no such curve, though single readings can be large; an effect the other way counts as inactive or inconclusive. Potency means the concentration at half of the fitted maximal effect.
SMILES,FLuc modulator,ELG1 genotox,KinaseGlo FLuc,Rab9 promoter act,SMN2 splice enh,NPC1 promoter act
Cc1cc(N2CCN(C)CC2)nc2ccc(NC(=O)c3ccc(Br)o3)cc12,15.1µM*,3.2%,-6.1%,22.0%,-2.5%,?
COC(=O)c1cc(C(C)=O)n2ccccc12,10.7%,?,-1.0%,-3.1%,12.3%,-2.0%
O=C(Nc1ccc(F)cc1)c1ccc(CSc2ccccc2)o1,15.1µM*,6.7%,-0.9%,0.7%,-4.2%,-1.2%
Cc1cc(OCC(=O)Nc2sc3c(c2C#N)CCC(C)C3)ccc1Cl (stereo not drawn),0.9%,.,.,.,-9.7%,.
CNS(=O)(=O)c1ccc(NC(=O)Nc2cccc(F)c2)cc1,19µM*,1.4%,1.6%,?,.,12.0%
O=C(/C=C/c1ccco1)c1cccnc1,-6.5%,-2.2%,.,1.1%,.,2.0%
N#C/C(=C\c1ccccc1)c1ccccn1,19µM*,?,-9.7%,?,21.3%,?
CCCC(=O)Nc1ccc(-c2nc3cc(C)ccc3o2)cc1,0.536µM*,?,-0.1%,0.501µM*,1.26µM*,0.501µM*
O=C(CSc1ncccn1)NCc1ccccc1Cl,26.9µM*,18.4µM*,-3.1%,1.41µM*,12.6µM*,3.98µM*
CCN(CC)S(=O)(=O)c1ccc(NC(=O)c2c(C)oc3ncnc(N4CCCCC4)c23)cc1,-5.2%,.,.,.,.,.
CCC(=O)Nc1ccc(C(=O)NNC(=O)c2ccccc2)cc1,-4.2%,2.2%,-2.0%,-3.7%,.,5.2%
COc1ccc(CNC(=O)c2cnn(-c3ccc(F)cc3)c2-n2cccc2)cc1,-17.2%,.,.,.,.,.
CCOc1ccc(/C=C2\SC(=S)N(CCC(=O)Nc3ccccc3C(=O)O)C2=O)cc1,15.1µM*,6.2%,.,?,.,1.9%
O=C(NCc1ccccc1F)c1ccc2ccccc2n1,-14.9%,3.7%,.,-0.2%,.,3.3%
CCSc1oc(-c2cccs2)nc1S(=O)(=O)c1ccc(Br)cc1,-3.1%,.,.,.,7.9%,.
COC(=O)c1cccc(NC(=O)NC23CC4CC(CC(C4)C2)C3)c1,9.53µM*,?,7.6%,24.1%,11.0%,20.6%
CCC(=O)Nc1ccc(C(=O)Nc2cccc(C)n2)cc1,16.9µM*,?,-16.2%,2.51µM*,.,3.55µM*
Cc1ccnc(NC(=O)CNC(=O)c2ccc3c(c2)OCO3)c1,-6.4%,18.8%,.,0.7%,.,0.2%
O=c1c(S(=O)(=O)c2ccc(Cl)cc2)cn(Cc2ccc(F)cc2)c2ccc(F)cc12,-4.1%,.,.,.,1.8%,.
CCCCNc1nc(C)nc2c1nc(-c1ccccc1)n2CC1CCCN1CC (stereo not drawn),.,.,-1.2%,.,-9.0%,.
COCCCn1c(C)cc(C(=O)COC(=O)C23CC4CC(CC(O)(C4)C2)C3)c1C,?,?,.,0.631µM*,.,?
O=S(=O)(c1ccc(Cl)cc1)c1nc(-c2ccccc2)oc1N1CCN(c2ccccc2)CC1,-0.2%,.,.,.,12.8%,.
Cc1ccc(NC(=O)NC2CCCCCCC2)cc1C,7.57µM*,?,.,3.55µM*,.,3.98µM*
CCSc1nc(N)c2c(C)c(C)sc2n1,?,8.7%,0.9%,2.0%,17.5%,1.9%
Cc1ccc(NC(=O)n2ncc3c(C)cccc32)c(C)c1,2.39µM*!,?,.,0.316µM*,.,0.398µM*
SMILES,FLuc modulator,ELG1 genotox,KinaseGlo FLuc,Rab9 promoter act,SMN2 splice enh,NPC1 promoter act
Nc1c(C(=O)NCC2CCCO2)sc2nc3c(c(-c4ccco4)c12)CC/C3=C\c1ccco1 (stereo not drawn),5.36µM*,0.8%,-6.7%,3.1%,-0.7%,0.7%
Oc1ccc(N=Nc2ccccc2)cc1,9.53µM*,?,.,17.9%,.,?
Cn1cccc1C(=O)NNC(=O)COc1ccccc1Cl,15.1µM*,13.4%,.,25.4%,.,17.2%
COc1ccc(OC(=O)c2nc(SCc3ccccc3F)ncc2Cl)cc1,1.4%,.,.,.,-8.0%,.
CCOc1ccc(NC(=O)c2ccc(-c3cccc(Cl)c3C)o2)cc1,-17.1%,.,.,.,8.0%,.
O=C(c1cc2ncc(Br)cn2n1)N1CCN(C(=O)c2ccco2)CC1,4.5%,-5.4%,-0.5%,-10.0%,14.8%,-2.4%
COc1ccc(CNC(=O)c2ccc(SC)cc2OC)cc1,-3.3%,2.0%,2.8%,2.5%,8.0%,-0.3%
Nc1ncnc2c1nc(Br)n2[C@H]1O[C@H]2COP(=O)(O)O[C@H]2[C@@H]1O,.,.,1.5%,.,.,.
O=C(CCC1N=C2c3ccccc3N=C(SCc3ccccc3F)N2C1=O)NC1CCCCC1 (stereo not drawn),-0.4%,.,.,.,.,.
COc1ccc(C(=O)N=c2nc3ccccn3s2)cc1,0.0953µM*,0.366µM*,7.94µM*,0.251µM*,.,0.126µM*
CCCCCCCCC1CO1 (stereo not drawn),.,.,.,.,14.4%,.
O=C(Nc1ccccn1)c1ccc2ccccc2n1,0.953µM*,?,?,4.47µM*,11.2µM*,?
Cc1ccc2nc(SCc3cccc([N+](=O)[O-])c3)nc(C)c2c1,-16.2%,0.7%,-1.3%,2.2%,-8.8%,0.1%
Cc1cccc(-n2c(=O)c3c(c4cc(C)ccc4n3C)n(CC(=O)Nc3ccc(C)c(C)c3)c2=O)c1,-3.1%,.,.,.,.,.
Clc1cc2nc(-c3cccnc3Cl)[nH]c2cc1Cl,3.01µM*,4.61µM*,.,?,.,0.891µM*
CCc1ccccc1NC(=O)c1ccc(=O)n(Cc2ccc(F)cc2)c1,-0.9%,.,.,.,.,.
CCCn1c(-c2ccc(F)cc2)nc2c(NC3CC4CCC(C3)N4C)nc(C)nc21 (stereo not drawn),.,.,-1.0%,.,-5.4%,.
COc1cc(/C=C2\SC(=S)N(NS(=O)(=O)c3ccc(C)cc3)C2=O)ccc1O,21.3µM*,0.2%,.,-9.6%,.,-2.9%
O=[N+]([O-])c1ccc(-c2cn3c(n2)CCC3)cc1,23.9µM*,15.0%,.,?,.,?
COc1ccc(NC(=O)c2csc(Cc3ccc(Cl)cc3)n2)cc1,23.9µM*,-1.1%,0.0%,-12.5%,-22.9%,0.5%
CSc1ccccc1-c1nc(-c2ccncc2)no1,?,?,.,?,.,3.55µM*
COc1cccc(C(=O)NC2CCCC2)c1,-9.3%,5.2%,-1.4%,20.9%,0.2%,2.2%
O=C(Nc1cccc(Cl)c1)c1cnn2cccnc12,7.57µM*,?,-4.0%,2µM*,10µM*,?
Cc1ccc(N2CCN(S(=O)(=O)c3cccc4ccccc34)CC2)cc1Cl,-1.1%,.,.,.,-25.6%,.
CC1=CC[C@@]2(CO)COC(c3ccccc3O)C1C2 (stereo partly drawn),.,.,1.0%,.,2.6%,.
CCCCOc1ccccc1C(=O)N(Cc1sccc1C)C1CCS(=O)(=O)C1 (stereo not drawn),-0.4%,.,.,.,-3.9%,.
CCOc1ccc(NC(=O)CCc2c(C)nn(-c3ccc(N4CCCCC4)nn3)c2C)cc1,2.69µM*,?,.,2.82µM*,.,?
O=c1oc2c(CN3CCOCC3)c(O)ccc2c2ccccc12,?,12.8%,-1.6%,29.1%,2.6%,3.98µM*
Cc1ccc2nc(CCCc3nc4ccc(C)cc4[nH]3)[nH]c2c1,?,-7.0%,.,0.2%,.,1.3%
